# From ChEMBL document CHEMBL3988442, “University of Dundee, Small-Polar-MMV Screening Library” (2021)
# For some assays here: Measured potencies and affinities stand elsewhere.
# How the values were obtained:
# Parameters in all cases: scale not given: direction of the effect not stated beside the values
# [1] = target: Protein translocase subunit SecA (Escherichia coli (strain K12)) (UniProt P10408); assay: Assay to Identify E. coli SecA ATPase Inhibitors; assay type: functional; conditions: 30 µM
# Chain of Protein translocase subunit SecA (Escherichia coli (strain K12)) (P10408 whole entry): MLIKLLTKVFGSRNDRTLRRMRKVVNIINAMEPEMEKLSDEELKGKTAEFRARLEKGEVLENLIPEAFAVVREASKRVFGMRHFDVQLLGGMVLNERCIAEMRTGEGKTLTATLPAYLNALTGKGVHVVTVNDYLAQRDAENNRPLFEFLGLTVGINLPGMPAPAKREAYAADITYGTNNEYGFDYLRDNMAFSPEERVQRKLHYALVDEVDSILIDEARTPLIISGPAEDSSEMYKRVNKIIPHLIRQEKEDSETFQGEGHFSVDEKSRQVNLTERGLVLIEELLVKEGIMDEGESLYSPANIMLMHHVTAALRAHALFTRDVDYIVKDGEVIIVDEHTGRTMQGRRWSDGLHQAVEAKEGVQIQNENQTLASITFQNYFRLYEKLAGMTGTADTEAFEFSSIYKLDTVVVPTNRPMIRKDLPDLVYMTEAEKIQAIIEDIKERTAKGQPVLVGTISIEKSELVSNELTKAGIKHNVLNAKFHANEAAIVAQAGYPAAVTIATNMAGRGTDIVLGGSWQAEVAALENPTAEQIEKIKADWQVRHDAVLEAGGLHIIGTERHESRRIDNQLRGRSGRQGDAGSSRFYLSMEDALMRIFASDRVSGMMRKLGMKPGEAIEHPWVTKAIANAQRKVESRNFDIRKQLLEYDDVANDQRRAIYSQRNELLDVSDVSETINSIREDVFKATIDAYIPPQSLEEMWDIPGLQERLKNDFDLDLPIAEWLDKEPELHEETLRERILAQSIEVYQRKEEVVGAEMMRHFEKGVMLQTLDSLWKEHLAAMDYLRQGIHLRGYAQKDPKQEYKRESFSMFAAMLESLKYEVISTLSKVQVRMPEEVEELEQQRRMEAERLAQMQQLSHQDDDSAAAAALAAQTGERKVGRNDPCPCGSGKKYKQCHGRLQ
# [2] = target: T1, Ubiquitin-activating enzyme e1, putative (Leishmania donovani (strain BPK282A1)) (UniProt E9BSI1); assay: Leishmania donovani Ubiquitin Activating Enzyme (LdE1); assay type: functional; conditions: 30 µM
# T1 sequence (whole entry): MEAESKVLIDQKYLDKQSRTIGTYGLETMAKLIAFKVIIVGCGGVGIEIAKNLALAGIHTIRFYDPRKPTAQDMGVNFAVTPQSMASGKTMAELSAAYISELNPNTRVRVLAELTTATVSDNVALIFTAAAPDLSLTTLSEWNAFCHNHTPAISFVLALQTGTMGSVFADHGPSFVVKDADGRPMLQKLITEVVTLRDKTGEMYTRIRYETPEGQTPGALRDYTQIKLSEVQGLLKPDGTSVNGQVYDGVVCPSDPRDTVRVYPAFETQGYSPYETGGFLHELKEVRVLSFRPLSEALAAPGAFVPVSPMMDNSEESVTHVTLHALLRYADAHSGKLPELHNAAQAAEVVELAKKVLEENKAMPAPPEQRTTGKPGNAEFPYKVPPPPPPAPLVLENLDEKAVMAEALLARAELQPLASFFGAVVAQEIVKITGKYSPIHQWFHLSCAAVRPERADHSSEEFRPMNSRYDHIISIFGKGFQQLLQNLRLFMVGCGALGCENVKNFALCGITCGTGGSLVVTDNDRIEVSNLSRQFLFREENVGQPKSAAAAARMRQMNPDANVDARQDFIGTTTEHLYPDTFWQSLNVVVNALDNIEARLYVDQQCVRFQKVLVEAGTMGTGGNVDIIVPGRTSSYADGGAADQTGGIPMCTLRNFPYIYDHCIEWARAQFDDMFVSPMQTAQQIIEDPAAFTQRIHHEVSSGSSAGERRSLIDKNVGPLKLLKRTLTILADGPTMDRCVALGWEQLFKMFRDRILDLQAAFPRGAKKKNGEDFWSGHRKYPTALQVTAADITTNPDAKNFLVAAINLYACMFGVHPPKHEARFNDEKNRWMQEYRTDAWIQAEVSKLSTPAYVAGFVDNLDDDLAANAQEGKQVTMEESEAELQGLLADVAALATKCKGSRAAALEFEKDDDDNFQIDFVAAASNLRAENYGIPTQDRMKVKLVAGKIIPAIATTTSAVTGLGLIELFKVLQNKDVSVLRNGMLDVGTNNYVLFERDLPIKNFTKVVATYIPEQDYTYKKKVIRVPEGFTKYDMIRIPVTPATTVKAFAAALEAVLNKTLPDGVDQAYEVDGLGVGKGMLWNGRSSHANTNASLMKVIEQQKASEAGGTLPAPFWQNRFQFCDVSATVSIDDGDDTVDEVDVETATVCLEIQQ
# [3] = target: AMP-activated protein kinase, AMPK (Homo sapiens) (UniProt P54646+O43741+P54619+Q9UGJ0+Q9Y478+Q13131+Q9UGI9); assay: AMP-dependent Kinase enzyme assay. An in vitro enzyme assay that detects ADP turnover that is directly proportional to AMPK activity. This uses naive AMPK that is activated during the assay with MK-8722; assay type: functional; conditions: 30 µM
# [4] = target: Sialic acid-binding Ig-like lectin 9 (Homo sapiens) (UniProt Q9Y336); assay: Hs-Siglec9 ALPHAscreen SOP 20170721; conditions: 10 µM
# Chain of Sialic acid-binding Ig-like lectin 9 (Homo sapiens) (Q9Y336 whole entry): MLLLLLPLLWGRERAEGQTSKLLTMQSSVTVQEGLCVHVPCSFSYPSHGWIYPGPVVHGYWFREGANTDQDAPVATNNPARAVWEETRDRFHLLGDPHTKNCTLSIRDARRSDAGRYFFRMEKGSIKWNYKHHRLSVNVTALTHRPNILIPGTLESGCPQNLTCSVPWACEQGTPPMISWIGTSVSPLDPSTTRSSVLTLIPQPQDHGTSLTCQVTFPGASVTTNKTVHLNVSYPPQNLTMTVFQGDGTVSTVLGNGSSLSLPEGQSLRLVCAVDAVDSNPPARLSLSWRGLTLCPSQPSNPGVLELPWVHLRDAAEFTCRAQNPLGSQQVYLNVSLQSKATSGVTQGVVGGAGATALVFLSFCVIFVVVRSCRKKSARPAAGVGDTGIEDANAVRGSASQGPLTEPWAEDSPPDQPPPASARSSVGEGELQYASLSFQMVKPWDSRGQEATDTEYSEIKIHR
# Trypanosoma cruzi = assay: Trypanosoma cruzi phosphomannomutase and mannose-1-phosphate guanylyltransferase assay; assay type: functional; conditions: 10 µM
# [5] = target: T2, Arginase-2, mitochondrial (Homo sapiens) (UniProt P78540); assay: in vitro enzyme assay to detect the production of urea directly proportional to the activity of Arginase II; assay type: functional; conditions: 33.3 µM; further: in the data most compounds retested in dose-response had high values
# T2 sequence (whole entry): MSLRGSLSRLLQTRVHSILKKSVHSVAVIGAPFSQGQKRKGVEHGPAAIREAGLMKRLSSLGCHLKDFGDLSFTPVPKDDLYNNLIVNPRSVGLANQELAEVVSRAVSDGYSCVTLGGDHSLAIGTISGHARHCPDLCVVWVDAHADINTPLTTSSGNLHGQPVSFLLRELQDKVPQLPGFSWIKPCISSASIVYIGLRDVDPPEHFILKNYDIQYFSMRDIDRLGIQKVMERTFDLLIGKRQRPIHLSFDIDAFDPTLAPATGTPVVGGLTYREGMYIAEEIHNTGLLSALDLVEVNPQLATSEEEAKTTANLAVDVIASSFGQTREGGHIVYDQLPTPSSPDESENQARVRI
# [6] = target: T3, Proteasome subunit beta (Trypanosoma cruzi) (UniProt O96673); assay: Trypanosoma cruzi proteasome chymotrypsin-like activity (TcProtChymo) assay.; further: in the data most compounds retested in dose-response had high values; assay type: functional; conditions: 9.37 µM
# T3 sequence (whole entry): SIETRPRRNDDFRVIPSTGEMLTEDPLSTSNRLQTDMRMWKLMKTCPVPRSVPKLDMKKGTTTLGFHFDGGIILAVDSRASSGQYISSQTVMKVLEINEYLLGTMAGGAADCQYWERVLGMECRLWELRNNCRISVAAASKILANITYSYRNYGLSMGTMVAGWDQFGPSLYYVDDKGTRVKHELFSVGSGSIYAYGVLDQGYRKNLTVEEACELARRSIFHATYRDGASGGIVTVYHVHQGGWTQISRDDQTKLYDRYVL
# Homo sapiens = species: Homo sapiens; assay: To identify inhibition of the IFN signalling (Jak-Stat) pathway via expression of an eGFP reporter gene under the control of an IFN-stimulated response element (ISRE) containing MxA promoter.; assay type: functional; conditions: 30 µM
# [7] = target: T4, Tyrosyl-tRNA synthetase, putative (Trypanosoma cruzi (strain CL Brener)) (UniProt Q4DSP6); assay: Trypanosoma cruzi tyrosyl tRNA synthetase (TcYRS) _High Tyrosine SOP; assay type: functional; conditions: 30 µM; further: in the data most compounds retested in dose-response had high values
# T4 sequence (whole entry): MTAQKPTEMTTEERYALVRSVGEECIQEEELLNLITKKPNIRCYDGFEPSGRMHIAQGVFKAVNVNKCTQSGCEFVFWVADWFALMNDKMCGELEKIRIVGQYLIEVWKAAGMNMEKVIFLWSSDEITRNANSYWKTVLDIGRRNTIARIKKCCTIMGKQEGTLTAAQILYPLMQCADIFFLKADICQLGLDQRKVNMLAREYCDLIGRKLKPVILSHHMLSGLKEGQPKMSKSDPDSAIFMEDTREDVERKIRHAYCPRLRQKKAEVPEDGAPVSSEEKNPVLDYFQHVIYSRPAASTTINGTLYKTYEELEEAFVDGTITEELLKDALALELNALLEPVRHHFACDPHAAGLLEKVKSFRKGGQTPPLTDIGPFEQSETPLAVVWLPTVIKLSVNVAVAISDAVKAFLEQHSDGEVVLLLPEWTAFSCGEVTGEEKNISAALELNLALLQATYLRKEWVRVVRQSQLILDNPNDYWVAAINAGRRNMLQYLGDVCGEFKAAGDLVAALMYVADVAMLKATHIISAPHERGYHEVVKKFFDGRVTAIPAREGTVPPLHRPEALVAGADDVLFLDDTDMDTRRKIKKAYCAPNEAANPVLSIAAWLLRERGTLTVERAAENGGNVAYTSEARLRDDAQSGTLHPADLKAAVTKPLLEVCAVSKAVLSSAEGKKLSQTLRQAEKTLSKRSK
# [8] = target: T4, Tyrosyl-tRNA synthetase, putative (Trypanosoma cruzi (strain CL Brener)); assay: Trypanosoma cruzi tyrosyl tRNA synthetase (TcYRS) SOP; assay type: functional; conditions: 30 µM
# [9] = target: Chromo domain-containing protein 1 (Saccharomyces cerevisiae (strain ATCC 204508 / S288c) (Baker's yeast)) (UniProt P32657); assay: ScCHD-1 Enzyme Inhibition Assay; assay type: functional; conditions: 30 µM; further: in the data most compounds retested in dose-response had high values
# Chain of Chromo domain-containing protein 1 (Saccharomyces cerevisiae (strain ATCC 204508 / S288c) (Baker's yeast)) (P32657 whole entry, the tested form may be a part): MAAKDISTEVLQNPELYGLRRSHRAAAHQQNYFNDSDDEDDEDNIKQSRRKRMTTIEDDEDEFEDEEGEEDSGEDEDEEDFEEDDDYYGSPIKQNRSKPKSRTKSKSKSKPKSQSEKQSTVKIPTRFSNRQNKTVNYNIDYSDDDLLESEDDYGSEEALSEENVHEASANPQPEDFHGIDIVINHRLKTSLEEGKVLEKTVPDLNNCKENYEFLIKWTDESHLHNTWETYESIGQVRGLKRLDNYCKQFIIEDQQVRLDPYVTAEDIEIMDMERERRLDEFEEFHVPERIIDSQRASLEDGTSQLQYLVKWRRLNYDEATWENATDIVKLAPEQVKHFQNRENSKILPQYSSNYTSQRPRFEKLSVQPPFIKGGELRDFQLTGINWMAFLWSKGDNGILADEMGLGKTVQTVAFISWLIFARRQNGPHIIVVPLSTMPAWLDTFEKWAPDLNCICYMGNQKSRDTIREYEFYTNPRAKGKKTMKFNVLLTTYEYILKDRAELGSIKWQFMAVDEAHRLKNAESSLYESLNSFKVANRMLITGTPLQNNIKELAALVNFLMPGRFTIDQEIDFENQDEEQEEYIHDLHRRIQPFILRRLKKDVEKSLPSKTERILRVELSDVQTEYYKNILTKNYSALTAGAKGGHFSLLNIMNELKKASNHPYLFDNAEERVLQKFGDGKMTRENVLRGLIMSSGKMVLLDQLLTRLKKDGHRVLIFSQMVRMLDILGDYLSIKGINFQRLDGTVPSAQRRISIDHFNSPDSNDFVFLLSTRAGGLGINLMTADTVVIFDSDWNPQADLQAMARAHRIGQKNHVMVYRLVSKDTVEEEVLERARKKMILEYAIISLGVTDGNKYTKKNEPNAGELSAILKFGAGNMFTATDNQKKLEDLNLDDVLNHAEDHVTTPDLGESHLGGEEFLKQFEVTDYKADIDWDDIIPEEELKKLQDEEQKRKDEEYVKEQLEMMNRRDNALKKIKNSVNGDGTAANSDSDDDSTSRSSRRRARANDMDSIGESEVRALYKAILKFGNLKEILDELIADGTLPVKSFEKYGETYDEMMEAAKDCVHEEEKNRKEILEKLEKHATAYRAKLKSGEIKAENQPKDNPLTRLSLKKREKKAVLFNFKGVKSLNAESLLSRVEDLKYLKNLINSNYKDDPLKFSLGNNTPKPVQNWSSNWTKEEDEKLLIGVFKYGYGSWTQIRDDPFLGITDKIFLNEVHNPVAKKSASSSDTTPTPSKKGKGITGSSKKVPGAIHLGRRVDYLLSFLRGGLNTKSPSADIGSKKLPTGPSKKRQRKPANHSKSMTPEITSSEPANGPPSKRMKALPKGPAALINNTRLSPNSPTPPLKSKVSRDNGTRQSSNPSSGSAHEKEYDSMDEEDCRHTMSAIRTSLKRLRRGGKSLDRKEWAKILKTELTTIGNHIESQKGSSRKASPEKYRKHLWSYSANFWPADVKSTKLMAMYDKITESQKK
SMILES,Percent Effect [1] [%],Percent Effect [2] [%],Percent Effect [3] [%],Percent Effect [4] [%],Percent Effect (Trypanosoma cruzi) [%],Percent Effect [5] [%],Percent Effect [6] [%],Percent Effect (Homo sapiens) [%],Percent Effect [7] [%],Percent Effect [8] [%],Percent Effect [9] [%]
COc1cccc2c1OCC(CNC(=O)CCCN1CCOCC1)C2 (configuration not stated),-1.74,5.41,-7.92,19.8,2.05,-0.248,13.1,11.9,8.6,18.5,-5.59
N#Cc1cccc(S(=O)(=O)N2CCCCC2CCN2CCCC2=O)c1 (configuration not stated),-5.51,-52,-6.45,9.03,4.76,2,8.99,-12.8,4.17,11.1,-4.06
CC(C)(C)c1nc(CN2CCCC(Cn3cncn3)C2)cs1 (configuration not stated),-0.434,21.6,-0.165,-3.27,5,-17.6,10.6,3.9,1.48,18.5,-8.38
CN(Cc1nnc2n1CCC2)C(=O)NCCc1ccc2c(c1)OCO2,-3.06,21.6,-5.22,-0.223,-5.38,-2.4,10.6,18.3,7.39,16.1,-6.24
Cc1cc(-c2nnn(CCNS(C)(=O)=O)n2)ccc1F,-6.86,5.48,0.593,2.92,3.17,0.399,4.71,17.4,9.38,18.5,-2.42
CC(C)Cc1noc(CN2CCN(C(=O)c3cccc(F)c3)CC2)n1,-4.75,-2.74,1.5,5.59,1.39,0,1.97,0.357,4.17,1.24,6.05
CC(NC(N)=O)C(=O)N1CCCN(Cc2nccn2C(C)C)CC1 (configuration not stated),-1.61,1.27,7.49,0.743,-1.13,-4.09,2.74,-2.71,0,2.53,-3.12
Cc1cccc(C2(C(=O)NCCCn3cccn3)CC2)c1,-2.92,19.2,-1.18,14.6,2.94,17.3,10.5,8.26,3.23,15,-6.34
CNc1nc(CNC(=O)Nc2ccccc2SC)cs1,1.51,-2.63,-1.33,0.229,-2.07,3.83,7.69,10.1,1.47,4.88,3.33
Cc1noc(CCCC(=O)NC(C)c2ccccn2)n1 (configuration not stated),-1.78,18.4,-1.11,2.7,3.01,2.68,6.52,3.32,10.3,21.9,-13.2
CCn1cc2c(n1)CN(Cc1nccs1)CC2COCC1CC1 (configuration not stated),-2.47,13.3,8.82,0.752,-0.197,3.03,6.61,0.895,6.38,11.5,-4.67
Cc1ccc(CN2CCOC3(COCCN(CCN(C)C)C3)C2)o1 (configuration not stated),-3.53,5.33,9.65,0.443,1.18,-0.699,14,3.66,8.51,19.2,-3.31
c1cncc(OCc2noc3c2CN(Cc2ccoc2)CC3)c1,-1.69,22.7,-8.08,-0.376,3.93,-2.99,22.7,8.21,5.29,15.4,-11.2
COc1ccc(CN(C)[C@@H]2CN(C(=O)c3cccs3)C[C@H]2O)cc1,-3.27,6.76,10.4,2.59,-6.13,-2.09,10.6,15.6,5.38,9.09,-9
COc1ccc(NC(C)C(=O)NCCc2cccs2)cc1F (configuration not stated),-7.72,-2.74,-49.8,6.34,-3.92,0,15.3,14.2,-1.07,-5,-3.93
CC1CCCN(Cc2c(C3CCOCC3)[nH]c3ncccc23)C1 (configuration not stated),-2.15,25.7,4.08,-6.47,0.198,-6.26,14.3,11,2.15,11.7,-12
CCc1noc(C)c1C(=O)N1CCCC1Cn1cc(C)cn1 (configuration not stated),-3.44,15.8,8.82,-9.39,-10.4,0,3.64,-1.17,2.46,1.24,-10.2
Fc1ccc(CN2CC[C@H]3O[C@@H](COCC4CCOCC4)CC[C@H]32)cc1,-5.06,5.33,10.6,-6.01,-7.48,-0.233,3.08,17.6,-1.06,-1.28,-7.73
CC(C)(C)n1cc(C(=O)N2CCCN(Cc3cccs3)CC2)cn1,-1.01,5.26,3.41,2.97,-3.57,3.45,9.19,14.5,1.47,9.76,-2.3
CCn1nccc1CNC(=O)C1CC1,-5.07,10.4,-0.00833,7.25,5.61,-4.14,10.7,-23.9,8.6,18.5,132
COc1ccc(C2OC(COc3ccccc3Br)=NN2C(C)=O)cc1 (configuration not stated),-1.41,13,-0.88,-8.22,-5.23,3.23,9.22,4.18,0,1.28,-8.68
CN1C(=O)CC(C(=O)O)C12CCN(Cc1ccc(Cl)cc1F)CC2 (configuration not stated),-2.86,10.7,-8,3.22,-0.487,2.6,10.1,10.2,6.01,21,-6.2
